# In all, about 53,000 sequences went through this assay and about 3,700 (7%) were called active. The sample as a whole holds a higher share of actives than the screen did. Unmarked numbers belong to inactive results.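 How the source made its calls: active means gene knockdowns whose robust z-score for IL-1 alpha signal is at least 2 or at most -2, so actives lie on both sides; inactive means the rest.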
# Experiment: Components of the Cytosolic LPS Sensing Pathway: Gene Identification via Genome-wide siRNA Screen;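 further: robust z of the log signal after scaling to non-targeting control siRNA wells of the plate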
# Details: RAW264.7 macrophages, IL-1a HTRF, actives lie on both sides, screened at 100 nM (by protocol), cells primed 5 h with Pam3CSK4 first
# Procedure, shortened: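 RAW264.7; siRNA 100 nM final, RNAiMAX, 48h 37 degrees C; Pam3CSK4 5 h; LipidA + TransIT-TKO 24 h; IL-1a HTRF; CellTiter-Glo viability; robust z vs negative-control median.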
row,Sequence,z-score
1,GGAAAGAAAGACUAGUAAATT against Cpne1,0.815
2,GCUAGAAGCCUGACAUUUUTT against Tbca,-0.538
3,GCGUAAGCAGCAAGAUGGATT against Ash2l,1.21
4,CCUGAAAAGCUAUUGGGUATT against Baat,-0.196
5,GCUGACUCUUAGAUAAAUATT against Seh1l,-0.81
6,CCAAAUGUAGCGGAACUGATT against Rsu1,0.195
7,GAUGAAAGCUACAAUGAAGTT against Srpx2,1.67
8,GGAUGUAGAUGUUGGUUUUTT against Kcnj14,2.52 (active)
9,GCAUAUCUAUAACAGAGCCTT against Rnase2a,-1.23
10,GGAGUACUGGGCAUAUAAATT against Slc29a3,-0.324
11,CCGCAAAGUGAGCAAGGUGTT against Id1,-0.63
12,GGAGAAAAGGAAGUUGAGGTT against Bnip3l,-1.76
13,GGGUCCAGUAUCCAUCAAATT against Sf3a1,-2.7 (active)
14,GGCUGAGAAGCAGACUUCCTT against Dclk3,1.23
15,GCCUUCAUGGGAUUUGUCUTT against Opn1sw,-0.498
16,GGAAGCACGUUGGAAGGAUTT against Olfr845,0.461
17,GCUGUACGUAGAUUCCAGATT against Mmp21,1.48
18,GGAGUGUAUGCAGAAGUUUTT against Dnajc24,1.49
19,GGAGAGUAUGGACAGUAUUTT against Pgc,2.96 (active)
20,GGGCAAGUAUGGCUAUGUGTT against Pram1,-0.178
21,GCGCCUUAACCAAGAAGUUTT against Cox18,2.84 (active)
22,GGCAUUGCUGACUACAAACTT against Tcn2,2.15 (active)
23,GGAGAAUUGUUUUUACCAGTT against Bbox1,0.13
24,CCAACGCGCACGGCCGCGCTT against Tmem158,-0.359
25,GGUAAUCUCCAAAAAACCATT against Lilra6,-0.863
26,GCUAGAAAUAAGGCUGCACTT against Plekhg6,-1.2
27,GGACUUUUACCAGUUCUCCTT against Ece2,-2.43 (active)

row,Sequence,z-score
1,GGACUUUCGAGACAAGCUGTT against Barhl1,-1.21
2,GGUGCUGGACAAAUUGAGATT against Cgas,-0.189
3,GGGAAAGUUAAUAUCAAGATT against Ephb4,0.185
4,GCUAAUCACCAAAGCUGAGTT against Larp7,0.546
5,GCAGGUUCACAAUGGAUUATT against Lrrc25,0.108
6,GCUUUGAUGUCGAUGGGCUTT against Arg1,-2.01 (active)
7,CGCGCUUCUACUUUUUUUATT against Nkx2-1,0.406
8,GCUAAGGUCUUACUCCUGGTT against Cdca4,1.13
9,ACAAAUCCACGUGCAAUGUTT against Cyp2d9,0.943
10,GGAAAUAAAACAGAUUUGGTT against Atpaf1,0.576
11,GGCAUCCACCCUAAGGUCATT against Keap1,1.03
12,GGACCUCAACAUCCAGAGATT against Sema6b,-0.217
13,CCCAGAACACCGUAUACUUTT against Itga3,3.95 (active)
14,GGUCAUGUCCAUCCCAAAGTT against Ficd,1.15
15,GGGUCAUGUUUUUAAGAAGTT against Frrs1,-1.28
16,GUACACUCAAUCACUCUUGTT against Rexo5,0.966
17,GGGUGGGAGACGAAGAUAATT against Usp17lf,-0.12
18,GGCUCAAGCGAAAAGCAGATT against Serping1,-0.46
19,GGAAAGGAAUCCAAAAAUCTT against Lias,-0.42
20,GGCUUCCUUUUUGAAGCUATT against Slc35b4,0.258
21,GCAAGAUUCAGAGUGCAGCTT against Txlng,-1.09
22,GGUGUUAAUCCAGUUCAAUTT against Bbs12,2.26 (active)
23,GGUAGUGAUUACGAACCAATT against Hey1,0.605
24,GGCCAUCUCUUCUACUGUATT against Glt28d2,0.0935
25,CGAAUUCAUACCAGUGUGCTT against Ndufa10,2.84 (active)
26,GGAAAUCUGUUCUUGAAGGTT against Pcdhb4,-0.0811
27,CGUAUAUCGAUGAAGAUGATT against BC016579,-1.12

# Source: PubChem BioAssay AID1508600 (Functional Genomics Laboratory (NCATS/FGL), 2020)
